The supplement of paper PMC12024529

Tested on: HEK293 WT BDD-FVIII-Gluc
Assay: secreted FVIII-Gluc luciferase Z-score vs DMSO control; higher = more FVIII-Gluc secretion
Details: 5 µM
Description: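 Natural plant-compound library (480 compounds, ST catalogue IDs) screened on HEK293 cells stably expressing WT BDD-FVIII-Gaussia luciferase fusion at 5 µM. Secreted Gluc activity in the medium is given as a Z-score relative to DMSO controls.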

Row | Compound | secreted FVIII-Gluc luciferase Z-score
1 | C1CCN2C[C@H]3C[C@H](CN4CCCC[C@@H]34)[C@H]2C1 | 1.26
2 | COc1cc2ccc(=O)oc2c(O)c1O | 0.185
3 | COc1ccc(-c2coc3cc(OC4OC(CO)C(O)C(O)C4O)cc(O)c3c2=O)cc1 (centres undefined) | -0.0597
4 | COc1ccc(CCN(C)CCCC(C#N)(c2ccc(OC)c(OC)c2)C(C)C)cc1OC (centres undefined) | 0.188
5 | Nc1ccn([C@@H]2O[C@H](CO)[C@@H](O)[C@H]2O)c(=O)n1 | 1.12
6 | COc1ccc2c(=O)c(-c3ccccc3)coc2c1 | 1.15
7 | COC(=O)C1C2CC3c4[nH]c5cc(OC)ccc5c4CCN3CC2CC(OC(=O)c2cc(OC)c(OC)c(OC)c2)C1OC (centres undefined) | -0.436
8 | O=c1cc(-c2ccc(O)c(O)c2)oc2cc(O)cc(O)c12 | -1.34
9 | N=C(N=C(N)N)N1CCOCC1 | 0.384
10 | Cc1ccc2oc(-c3ccccc3)c(O)c(=O)c2c1 | 1.13
11 | COC(=O)[C@@H]1C(O)CCC2CN3CCc4c([nH]c5ccccc45)C3CC21 (some centres undefined) | 0.187
12 | CO[C@H]1/C=C/O[C@@]2(C)Oc3c(C)c(O)c4c(O)c(c(/C=N/N5CCN(C)CC5)c(O)c4c3C2=O)NC(=O)/C(C)=C\C=C\[C@H](C)[C@H](O)[C@@H](C)[C@@H](O)[C@@H](C)[C@H](OC(C)=O)[C@@H]1C | -0.504
13 | COC1=CC(=O)CC(C)C12Oc1c(Cl)c(OC)cc(OC)c1C2=O (centres undefined) | 0.0156
14 | CC(=O)Oc1c(C)c(C)c2c(c1C)CCC(C)(CCCC(C)CCCC(C)CCCC(C)C)O2 (centres undefined) | 0.728
15 | C[C@H](O)[C@H](O)[C@@H](O)c1cnc2nc(N)[nH]c(=O)c2n1 | 0.588
16 | C/C(=C\CNc1ncnc2c1ncn2C1OC(CO)C(O)C1O)CO (centres undefined) | -0.332
17 | CC(C)c1ccc2c(c1)CCC1C(C)(CN)CCC[C@]21C (some centres undefined) | 0.04
18 | O=c1cc(-c2ccccc2)oc2cc(O[C@@H]3O[C@H](CO)[C@@H](O)[C@H](O)[C@H]3O)c(O)c(O)c12 | -0.188
19 | COc1ccccc1-c1oc2ccccc2c(=O)c1OC | 1.49
20 | CC(C)CCCC(C)C1CCC2C3CC=C4CC(O)CCC4(C)C3CCC12C (centres undefined) | 0.231

Row | Compound | secreted FVIII-Gluc luciferase Z-score
21 | O=C(/C=C/c1ccc(O)cc1)c1ccccc1O | 0.315
22 | O=c1cnn(C2OC(CO)C(O)C2O)c(=O)[nH]1 (centres undefined) | -2.33
23 | C=C1CC23C[C@@]1(O)CCC2C12C=CC(O)C(C)(C(=O)O1)C2[C@@H]3C(=O)O (some centres undefined) | -0.216
24 | COc1cc2cc3c4c(cc(OC)c(OC)c4c2cc1OC)CCN3C | 0.0768
25 | C=CC1CN2CCC1CC2C(O)c1ccnc2ccc(OC)cc12 (centres undefined) | -0.00699
26 | CC[C@@H]1[C@H]2CCCCN3[C@H]2[C@H](C[C@H]3[C@@H]2C[C@H](C)C(=O)O2)[C@@H]2[C@H]1OC(=O)[C@H]2C | -0.0302
27 | O=C1C=CC2=C3c4cc(O)c(O)cc4CC3(O)COC2=C1O (centres undefined) | 0.729
28 | CO[C@@H]1[C@@H](O[C@@H]2O[C@H](C)[C@@H](O[C@H]3C[C@@](C)(O)[C@@H](OC(=O)CC(C)C)[C@H](C)O3)[C@H](N(C)C)[C@H]2O)[C@@H](CC=O)C[C@@H](C)[C@@H](O)/C=C/C=C/C[C@@H](C)OC(=O)C[C@H]1OC(C)=O | 0.0728
29 | O=C(O)C1=C[C@@H](O)[C@@H](O)[C@H](O)C1 | 0.3
30 | OC[C@H]1O[C@@H](O[C@@H]2[C@@H](CO)O[C@](O)(CO)[C@H]2O)[C@H](O)[C@@H](O)[C@H]1O | 0.26
31 | COc1c(C)c2c(c(O)c1C/C=C(\C)CCC(=O)O)C(=O)OC2 | -4.24
32 | COc1ccc2c3c1OC1C(O)C=CC(C=C2)C31CCN(C)C (centres undefined) | -0.171
33 | Cc1ccc2oc(-c3ccccc3)cc(=O)c2c1 | 0.845
34 | C[C@H]1O[C@@H](O[C@H]2[C@@H](O)C[C@H](O[C@H]3[C@@H](O)C[C@H](O[C@H]4CC[C@@]5(C)[C@H](CC[C@@H]6[C@@H]5C[C@@H](O)[C@]5(C)[C@@H](C7=CC(=O)OC7)CC[C@]65O)C4)O[C@@H]3C)O[C@@H]2C)C[C@H](O)[C@@H]1O | -4.67
35 | CC1CC[C@H](C(C)C)C(O)C1 (some centres undefined) | 0.453
36 | COc1ccc2oc(-c3ccc(O)cc3)cc(=O)c2c1 | 1.23
37 | CC1=CC(=O)CC(C)(C)C1(O)/C=C/C(C)=C\C(=O)O (centres undefined) | 0.388
38 | COc1ccc(-c2coc3cc(O)cc(O)c3c2=O)cc1 | 0.185
39 | Nc1ccn([C@@H]2O[C@H](CO)[C@@H](OP(=O)(O)O)[C@H]2O)c(=O)n1 | -0.278
